Where “and” joins values, the source holds several entries; their conditions need not be identical. Identical values can stand only once. Calls of active or inactive are those of the source.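 The calls were made as follows, unless noted: active = thallium flux through the channel raised or lowered by more than 3 SD from vehicle-only wells, actives on both sides; inactive = the rest.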
Key:
F380Y = assay: BK channel mutant inhibitors and activators – cell-based, U2OS BacMam, thallium flux, beta subunits, selectivity assay, profiling panel (AID 1259406); conditions: U2OS BacMam BK variants, at 30 µM;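 also: initial slope of Thallos dye fluorescence rise after thallium is added; log ratio against the mean of 0.3% DMSO vehicle wells on the same plate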
F380Y/beta1 = assay: as above; conditions: U2OS BacMam BK variants, at 30 µM
F380Y/beta2Delta = assay: as above; conditions: U2OS BacMam BK variants, at 30 µM
F380Y/beta4 = assay: as above; conditions: U2OS BacMam BK variants, at 30 µM
[1] = target: Calcium-activated potassium channel subunit alpha-1 (Homo sapiens) + Leucine-rich repeat-containing protein 26 (Homo sapiens) (UniProt Q12791+Q2I0M4); assay: as above; conditions: U2OS BacMam BK variants, F380Y/Slo1WT/gamma1, at 30 µM
Chain of Calcium-activated potassium channel subunit alpha-1 (Homo sapiens) + Leucine-rich repeat-containing protein 26 (Homo sapiens) (Q2I0M4 whole entry, looked up, one chain of several): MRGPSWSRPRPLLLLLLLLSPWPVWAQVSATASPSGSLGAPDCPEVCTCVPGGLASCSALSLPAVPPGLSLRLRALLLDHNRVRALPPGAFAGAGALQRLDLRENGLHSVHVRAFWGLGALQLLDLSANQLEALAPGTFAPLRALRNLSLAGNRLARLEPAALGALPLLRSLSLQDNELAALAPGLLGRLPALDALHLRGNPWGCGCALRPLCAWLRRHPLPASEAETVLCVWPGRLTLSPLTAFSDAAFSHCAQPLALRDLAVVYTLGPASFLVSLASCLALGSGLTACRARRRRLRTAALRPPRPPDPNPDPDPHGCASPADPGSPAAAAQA

R275C = assay: as above; conditions: U2OS BacMam BK variants, at 30 µM
R275C/beta1 = assay: as above; conditions: U2OS BacMam BK variants, at 30 µM
R275C/beta2Delta = assay: as above; conditions: U2OS BacMam BK variants, at 30 µM
R275C/beta4 = assay: as above; conditions: U2OS BacMam BK variants, at 30 µM
R275C/Slo1WT/beta2 = assay: as above; conditions: U2OS BacMam BK variants, at 30 µM
[2] = P. berghei load reduction in hepatocytes – cell-based, HepG2, luciferase luminescence, HepG2 viability, primary screen (AID 624349; in the data active = parasite load remaining mostly below about 12%, no sharp cut-off; inactive = mostly above about 10%;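 also: 100% = mean of DMSO negative control wells on the same plate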); conditions: P. berghei liver stage in HepG2, luciferase luminescence, concentration not given here; parasite load remaining: stronger effect = lower value; viability: measured here: HepG2 viability without parasites
[3] = signal quenchers or enhancers, Cy5 substrate/SSB – biochemical, NIH Clinical Collection, E. coli SSB, artefact control for HCV NS3 helicase inhibitor project (AID 743268; call rule not given here); conditions: Cy5-oligo bound E. coli SSB, fluorescence interference
[4] = system: Hepatitis C virus NS3 helicase; assay: blockers of NS3h binding to DNA – biochemical, fluorescence polarization, NIH Clinical Collection, primary screen (AID 743270; call rule not given here); conditions: NS3 helicase binding to Cy5-dT15 DNA, stronger effect = higher value, concentration not given here
[5] = target: Single-stranded DNA-binding protein (Escherichia coli (strain K12)) (UniProt P0AGE0); assay: SSB-ssDNA binding inhibitors – biochemical, fluorescence polarization, NIH Clinical Collection, counter-screen for HCV NS3 helicase inhibitor project (AID 743271; in the data active = inhibition above about 28%); conditions: E. coli SSB-DNA binding, stronger effect = higher value, concentration not given here
[6] = compounds distorting NS3 helicase fluorescence signal – biochemical, NIH Clinical Collection, artefact control for HCV NS3 helicase inhibitor project (AID 743272; call rule not given here;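 also: HCV NS3 helicase with a Cy5 labelled single stranded DNA probe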); conditions: fluorescence interference counterscreen, HCV NS3 helicase assay; stronger effect = lower value
[7] = modulation of C. elegans fzo-1 (AID 1259413; call rule not given here;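 also: fzo-1 mutant C. elegans worms in liquid wells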); conditions: C. elegans fzo-1 modulator screen, mean read-out; stronger effect = higher value
[8] = EMT-state selective cytotoxicity in co-culture – imaging, PC-3E GFP, TEM4-18 mCherry, primary screen (AID 1345086;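 active = compounds killing one labelled cell type while sparing the other, by normalised counts and ratio limits, not self-fluorescent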;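 as to all read-outs here: cells exposed to compound for 72 h before imaging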;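 as to red/green cell ratio (normalised): normalised mesenchymal count divided by normalised epithelial count so high means epithelial killing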); conditions: PC-3E GFP / TEM4-18 mCherry co-culture, imaging cell counts, at 1 µM; for red/green cell ratio (normalised): actives lie on both sides, counts scaled to control wells, 1 = unselective
[9] = viability loss with induced miR-34 in A549 – imaging, A549 dox-inducible miR-34, nuclei and caspase counts, primary screen (AID 1347080;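 active = compounds whose cell count with miR-34 switched on is under 0.7 times the count with it off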); conditions: A549 miR-34 inducible, Hoechst nuclei count, 48 h
[10] = MELAS cybrid and Rieske KO viability enhancers – cell-based, MELAS cybrids, Rieske KO mouse fibroblasts, CellTiter-Glo, primary screen (AID 1508586;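 active = mean z-score across replicates of 1.96 or higher in either the MELAS or the Rieske mutant cell line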;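 also: z relative to plate mean and SD of compound and empty wells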); conditions: low glucose
[11] = measured here: epithelial PC-3E GFP cell survival
[12] = measured here: mesenchymal TEM4-18 mCherry cell survival
[13] = stronger effect = lower value, cell number ratio, induced over uninduced
[14] = measured here: relative caspase fold change +Dox/-Dox
[15] = measured here: total cells with miR-34 induction, stronger effect = lower value
[16] = measured here: total cells without miR-34 induction
[17] = MELAS cybrid survival, CellTiter-Glo 48 h, stronger effect = higher value
[18] = Rieske KO mouse fibroblast survival, CellTiter-Glo 72 h

COC(=O)c1cncc(Br)c1
inactive: log fold change Tl+ flux (F380Y) -0.0118 | log fold change Tl+ flux (F380Y/beta1) 0.012 | log fold change Tl+ flux (F380Y/beta2Delta) 0.0106 | log fold change Tl+ flux (F380Y/beta4) -0.0443 | log fold change Tl+ flux [1] -0.0357 | log fold change Tl+ flux (R275C) -0.0441 | log fold change Tl+ flux (R275C/beta1) -0.0547 | log fold change Tl+ flux (R275C/beta2Delta) -0.0215 | log fold change Tl+ flux (R275C/beta4) -0.021 | log fold change Tl+ flux (R275C/Slo1WT/beta2) -0.0413

CN(C)CCc1c[nH]c2ccc(Cn3cncn3)cc12
inactive: parasite load remaining [2] 45% and 103% | fluorescence ratio [3] 1.13 | inhibition [4] 0.4% | inhibition [5] 5.29% | fluorescence ratio [6] 0.91 | mean signal [7] 236 | red/green cell ratio (normalised) [8] 0.92 | fold change [9, 13] 0.991 and 0.886 and 0.916 | z-score [10, 17] -0.276 and 0.545 | log fold change Tl+ flux (F380Y) -0.0521 | log fold change Tl+ flux (F380Y/beta1) -0.0483 | log fold change Tl+ flux (F380Y/beta2Delta) 0 | log fold change Tl+ flux (F380Y/beta4) 0.0107 | log fold change Tl+ flux [1] 0.0357 | log fold change Tl+ flux (R275C/beta1) -0.00809 | log fold change Tl+ flux (R275C/beta2Delta) -0.0421 | log fold change Tl+ flux (R275C/beta4) 0.00222 | log fold change Tl+ flux (R275C/Slo1WT/beta2) 0.0127
99.5% and 78.1%: viability [2]
7610 and 7730 and 12300: cell count [9, 15]
1.31 and 0.982 and 5.76: fold change [9, 14]
active: log fold change Tl+ flux (R275C) -0.121
0.697 and -0.263: z-score [10, 18]
1.13: normalised cell number [8, 12]
7680 and 8720 and 13400: cell count [9, 16]
1.24: normalised cell number [8, 11]

C[C@H]1O[C@H](O[C@H]2[C@H](O)[C@@H](O)[C@@H](O[C@H]3[C@H](O)[C@@H](O)C(O)O[C@@H]3CO)O[C@@H]2CO)[C@H](O)[C@@H](O)[C@@H]1N[C@H]1C=C(CO)[C@@H](O)[C@H](O)[C@H]1O (some centres not stated)
4.27: fold change [9, 14]
1: normalised cell number [8, 12]
10500: cell count [9, 15]
inactive: parasite load remaining [2] 61.3% and 108% | fluorescence ratio [3] 1.08 | inhibition [4] 4.36% | inhibition [5] 0.67% | fluorescence ratio [6] 1.03 | mean signal [7] 228 | red/green cell ratio (normalised) [8] 0.91 | fold change [9, 13] 0.866 | log fold change Tl+ flux (F380Y) -0.0255 | log fold change Tl+ flux (F380Y/beta1) 0.0224 | log fold change Tl+ flux (F380Y/beta2Delta) 0.0097 | log fold change Tl+ flux (F380Y/beta4) 0.039 | log fold change Tl+ flux [1] 0.00221 | log fold change Tl+ flux (R275C) -0.0575 | log fold change Tl+ flux (R275C/beta1) -0.00956 | log fold change Tl+ flux (R275C/beta2Delta) -0.0417 | log fold change Tl+ flux (R275C/beta4) -0.0364 | log fold change Tl+ flux (R275C/Slo1WT/beta2) -0.0206
12200: cell count [9, 16]
1.1: normalised cell number [8, 11]
104% and 111%: viability [2]

CC(CCCCC(=O)Nc1ccc(C(F)(F)F)cc1)NCCc1cnc[nH]1 (configuration not stated)
inactive: parasite load remaining [2] 54.5% | fluorescence ratio [3] 0.96 | inhibition [4] -8.95% | inhibition [5] -4.33% | fluorescence ratio [6] 0.92 | mean signal [7] 233 | fold change [9, 13] 0.859 and 0.909 | log fold change Tl+ flux (F380Y) 0.0425 | log fold change Tl+ flux (F380Y/beta1) 0.0554 | log fold change Tl+ flux (F380Y/beta2Delta) -0.00659 | log fold change Tl+ flux (F380Y/beta4) -0.0291 | log fold change Tl+ flux [1] 0.0127 | log fold change Tl+ flux (R275C) -0.0675 | log fold change Tl+ flux (R275C/beta1) 0.0449 | log fold change Tl+ flux (R275C/beta2Delta) 0.0193 | log fold change Tl+ flux (R275C/beta4) 0.0332 | log fold change Tl+ flux (R275C/Slo1WT/beta2) 0.00571
67%: viability [2]
8900 and 8240: cell count [9, 15]
1.55 and 0.779: fold change [9, 14]
10400 and 9060: cell count [9, 16]

C/C(=C\C(=O)OCCCCCCCCC(=O)O)C[C@@H]1OC[C@H](C[C@@H]2O[C@H]2[C@@H](C)[C@H](C)O)[C@@H](O)[C@H]1O
0.766: fold change [9, 14]
116%: viability [2]
inactive: parasite load remaining [2] 65% | fluorescence ratio [3] 1.04 | inhibition [4] -4.09% | inhibition [5] -5.05% | fluorescence ratio [6] 1.03 | mean signal [7] 235 | red/green cell ratio (normalised) [8] 1 | fold change [9, 13] 0.967 | z-score [10, 17] -3.53 | log fold change Tl+ flux (F380Y) 0.0421 | log fold change Tl+ flux (F380Y/beta1) -0.0188 | log fold change Tl+ flux (F380Y/beta2Delta) 0.0619 | log fold change Tl+ flux (F380Y/beta4) 0.0116 | log fold change Tl+ flux [1] 0.0402 | log fold change Tl+ flux (R275C) -0.0142 | log fold change Tl+ flux (R275C/beta1) -0.0156 | log fold change Tl+ flux (R275C/beta2Delta) -0.0137 | log fold change Tl+ flux (R275C/beta4) 0.0262 | log fold change Tl+ flux (R275C/Slo1WT/beta2) -0.00127
-3.7: z-score [10, 18]
1.08: normalised cell number [8, 11] | normalised cell number [8, 12]
8160: cell count [9, 16]
7890: cell count [9, 15]
